Compounds without any hit were thinned out: in the full panel of roughly 83,000, 20% have a hit.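 Percent growth is the endpoint: 0 to 100 indicates growth inhibition (40 means 60% inhibition), 0 means no net growth, and negative values indicate cell death.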 The source made the active and inactive calls. The calls were made as follows: active = growth percent below 10; inactive = the rest.

This test has as its system SK-MEL-2 melanoma. As to the kind of experiment: NCI-60 one-dose screen, 48 h (100 = growth as untreated, 0 = no growth, -100 = all killed). Conditions: 10 µM unless noted.
Turning to `CCOC(=O)c1c(C)[nH]c2ccc(O)cc12`, the growth was 97.9% (inactive). The result for `CCC1CCCCN1C(=S)N/N=C(\C)c1ccccn1` (configuration not stated) reads -11.9% (active); that for `CC(/C=N/NC(N)=S)Cc1ccc(C(C)C)cc1` (configuration not stated), 54.4% (inactive); that for `Nc1ccc(C(=O)/C=C/c2ccccc2)cc1`, 91.6% (inactive). The result for `Cc1oc2c(C)c3oc(=O)cc(C)c3cc2c1CCl` reads 109% (inactive). The figure for `O=C(/C(Cl)=N/O)c1ccc(-c2ccccc2)cc1` is 110% (inactive); for `CC(C)c1ccc(Nc2n[nH]c(=S)s2)cc1` it is 111% (inactive); for `NC(=S)N/N=C\c1nccc2c(N)cccc12` it is 39.3% (inactive). For the molecule `COc1cc2c(c(OC)c1OC)-c1ccc(NCc3ccccc3)c(=O)cc1[C@@H](NC(C)=O)CC2`, the growth is 19.2% (inactive). Consider `CCCCCCCCCCCCCCCCSC(=NCC)NCC`, for which the growth is -21.6% (active). For the molecule `CN(Cc1ccccc1)c1ccc(SC#N)cc1`, the growth is 98.4% (inactive). The result for `CC(=O)Nc1ccc(C(=O)CCl)cc1` reads 96.6% (inactive); that for `O=[N+]([O-])c1ccc(N2CCN(Cc3ccccc3)CC2)c2c1no[n+]2[O-]`, 64.8% (inactive); that for `CCOC(=O)NC(/C=C/c1ccccc1)NC(=O)OCC`, 104% (inactive).

With `CCCCN(CCCC)CCCCCCCCCCO`, the growth is 86.9% (inactive).

For `S=C1SCN(Cc2cccs2)CN1Cc1cccs1`, the growth was 99% (inactive). For `CCOC(=O)/C(=C\c1ccc2ccccc2c1)P(=O)(OCC)OCC`, the growth was 54.7% (inactive).

Take `Nc1ccc(Oc2ccccc2)c(Cl)c1`: the growth was 105% (inactive).

Consider `COc1ccc(C(Cn2ccnc2)Sc2ccc(Cl)c(Cl)c2)cc1` (configuration not stated), for which the growth was 104% (inactive). The figure for `O=[N+]([O-])/C(=C/c1ccccc1)c1ccccc1` is 107% (inactive); for `CCCCCCC1N=C(N)N=C(N)N1c1cccc(Cl)c1` (configuration not stated) it is 82.9% (inactive); for `O=C1C=CC(=O)N1C1CCCCCCCCCCC1` it is 84.2% (inactive). The result for `Cc1nc(Sc2nc3ccc([N+](=O)[O-])cc3s2)sc1C` reads 15.4% (inactive).

Regarding `Fc1ccc(NCCS)cc1`, the growth is 102% (inactive). The result for `OCCOSCCO` reads 106% (inactive); that for `COc1cc(OC)c(/C=C/c2c3ccccc3cc[n+]2C)c(OC)c1`, 20.4% (inactive); that for `CC(C)(C)c1ccc(O)c(Br)c1`, 126% (inactive). The result for `O=C/C=C/c1ccc([N+](=O)[O-])cc1` reads 103% (inactive). The figure for `COc1ccc2nc3cc(Cl)ccc3c(NCCCCCN3CCCCC3)c2c1` is -71.8% (active); for `COc1cc(-c2ccc(-[n+]3nc(-c4ccc([N+](=O)[O-])cc4)nn3-c3ccc([N+](=O)[O-])cc3)c(OC)c2)ccc1-[n+]1nc(-c2ccc([N+](=O)[O-])cc2)nn1-c1ccc([N+](=O)[O-])cc1` it is 1.62% (active); for `O=C1C=CC(=O)N1c1cc(Cl)c(Cl)cc1Cl` it is 87.2% (inactive). Consider `Nc1cccc2cccc([N+](=O)[O-])c12`, for which the growth is 98.3% (inactive). The result for `CCc1cnc2ccccc2c1/C=C/c1ccc(N(C)C)cc1` reads 30.3% (inactive); that for `O=[N+]([O-])c1ccc(C2N(Cc3ccc(Cl)cc3)CCN2Cc2ccc(Cl)cc2)cc1`, 101% (inactive). The figure for `Oc1ccc2c(c1)CCc1ccccc1-2` is 115% (inactive); for `COc1cc(/C=C2\SC(=S)N(/C=C/c3nc4ccccc4[nH]c3=O)C2=O)cc(OC)c1OC` it is 81.1% (inactive).

Turning to `CC(C)(C)CC(C)(C)c1ccc(OCCOCCSC(=N)N)cc1`, the growth is 85% (inactive).

The values above are taken from PubChem BioAssay (NCI).
